{
  "source": "PubChem BioAssay",
  "key": {"[1]": {"assay": "P. berghei load reduction in hepatocytes – cell-based, HepG2, luciferase luminescence, HepG2 viability, primary screen (AID 624349; in the data active = parasite load remaining mostly below about 12%, no sharp cut-off; inactive = mostly above about 10%;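 for all read-outs here: 100% = mean of DMSO negative control wells on the same plate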)", "settings": "P. berghei liver stage in HepG2, luciferase luminescence, concentration not given here; parasite load remaining: stronger effect = lower value; viability: measured here: HepG2 viability without parasites"}, "[2]": {"assay": "Wnt pathway potentiators raising nuclear beta-catenin – imaging, WNT3A-conditioned medium, mouse C2C12, NPC library, primary screen (AID 1117326; in the data active = nuclear beta-catenin stimulation mostly above about 4.2%, no sharp cut-off; inactive = mostly below about 10%)", "settings": "stronger effect = higher value"}, "[3]": {"assay": "stimulators of insulin release from INS-1E, primary screen, cell-based, 5 mM glucose, NPC library (AID 1117329;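 active = compound raises insulin release from rat beta cells at 5 mM glucose, no numeric limit stated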)", "settings": "rat INS-1E insulin secretion, at 10 µM, stronger effect = higher value"}, "[4]": {"assay": "growth inhibition of GSK3B-pretreated HCT116 cells – cell-based, CellTiter-Glo, 0.2 to 20 µM (AID 1117336;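 active = compounds lowering colon cancer cell viability after pretreatment blocking the GSK3B kinase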)", "settings": "HCT116 viability after GSK3B inhibitor, at 20 µM, stronger effect = higher value"}, "[5]": {"assay": "inhibition of endothelial tube formation, primary screen, imaging, VEGF stimulated, CD31 staining, tube area, NPC library (AID 1117340;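 active = compound that reduces growth-factor-driven endothelial tube area in a mixed cell culture, no cutoff stated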)", "settings": "VEGF-stimulated ADSC/ECFC co-culture, at 10 µM, stronger effect = higher value"}, "[6]": {"assay": "GLP1 release stimulators, primary, NCI-H716, NPC library (AID 1117341;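 active = compound raises GLP1 secretion from the human gut endocrine cells, with no numeric limit stated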)", "settings": "NCI-H716 cells, at 10 µM, stronger effect = higher value"}, "[7]": {"assay": "HCT116 colon cancer cell growth inhibition, primary screen, CellTiter-Glo luminescence, NPC library (AID 1117342;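 active = compounds that lower survival of HCT116 colon cancer cells in the luminescence readout, no numeric limit stated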)", "settings": "at 20 µM (top of the series)"}, "[8]": {"assay": "reduced SW480 viability measured with CellTiter-Glo, NPC library, primary (AID 1117343;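 active = compounds that lower viability of the colon cancer cells in the luminescence readout, with no numeric limit stated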)", "settings": "CellTiter-Glo luminescence; at 20 µM (top of the series) unless noted"}, "[9]": {"assay": "NPC library primary testing for decreased DLD-1 cell viability via CellTiter-Glo (AID 1117346;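 active = compounds that lower survival of DLD-1 colon cancer cells in the luminescence readout, no cutoff given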)", "settings": "DLD-1 viability, CellTiter-Glo luminescence; at 20 µM (top of the series)"}, "[10]": {"assay": "EMT-state selective cytotoxicity in co-culture – imaging, PC-3E GFP, TEM4-18 mCherry, primary screen (AID 1345086;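 active = compounds killing one labelled cell type while sparing the other, by normalised counts and ratio limits, not self-fluorescent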;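 for all read-outs here: cells exposed to compound for 72 h before imaging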;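 for red/green cell ratio (normalised): normalised mesenchymal count divided by normalised epithelial count so high means epithelial killing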)", "settings": "PC-3E GFP / TEM4-18 mCherry co-culture, imaging cell counts, at 1 µM; for red/green cell ratio (normalised): actives lie on both sides, counts scaled to control wells, 1 = unselective"}, "[11]": {"assay": "viability loss with induced miR-34 in A549 – imaging, A549 dox-inducible miR-34, nuclei and caspase counts, primary screen (AID 1347080)", "settings": "A549 miR-34 inducible, Hoechst nuclei count, 48 h"}, "[12]": {"assay": "MELAS cybrid and Rieske KO viability enhancers – cell-based, MELAS cybrids, Rieske KO mouse fibroblasts, CellTiter-Glo, primary screen (AID 1508586;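 active = mean z-score across replicates of 1.96 or higher in either the MELAS or the Rieske mutant cell line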;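 note: z relative to plate mean and SD of compound and empty wells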)", "settings": "low glucose"}, "[13]": {"molecular_target": "NAD(+) hydrolase SARM1 (Homo sapiens) (UniProt Q6SZW1)", "sequence (Q6SZW1 whole entry, looked up)": "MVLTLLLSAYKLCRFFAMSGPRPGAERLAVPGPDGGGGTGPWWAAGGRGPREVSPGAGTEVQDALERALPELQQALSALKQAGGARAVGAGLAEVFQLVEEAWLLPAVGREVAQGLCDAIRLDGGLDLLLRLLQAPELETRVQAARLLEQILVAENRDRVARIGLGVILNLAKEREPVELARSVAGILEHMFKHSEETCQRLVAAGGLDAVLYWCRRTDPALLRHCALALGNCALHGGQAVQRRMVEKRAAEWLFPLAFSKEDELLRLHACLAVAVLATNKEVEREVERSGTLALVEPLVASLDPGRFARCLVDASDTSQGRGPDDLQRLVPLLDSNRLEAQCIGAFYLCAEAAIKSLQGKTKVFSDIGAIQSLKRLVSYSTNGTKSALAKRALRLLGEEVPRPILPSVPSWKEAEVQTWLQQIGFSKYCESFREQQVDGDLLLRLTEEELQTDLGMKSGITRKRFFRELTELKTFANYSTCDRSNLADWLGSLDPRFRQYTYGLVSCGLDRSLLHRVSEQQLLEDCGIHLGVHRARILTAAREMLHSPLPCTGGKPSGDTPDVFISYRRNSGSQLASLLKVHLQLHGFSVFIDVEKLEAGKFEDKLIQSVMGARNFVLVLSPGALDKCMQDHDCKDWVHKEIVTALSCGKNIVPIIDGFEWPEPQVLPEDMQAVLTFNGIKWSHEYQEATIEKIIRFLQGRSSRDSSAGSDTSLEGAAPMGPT", "assay": "blocking NAD cleavage by SARM1 SAM-TIR – cell lysate, NAD-Glo luminescence (AID 1508614;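 active = compound whose remaining NAD level is above about 45 nM, limit read from the data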)", "settings": "SAM-TIR HEK293T lysate NADase, at 1 µM, stronger effect = higher value"}, "[14]": {"assay": "compounds altering viability of human ES cells (AID 493140; call rule not given here;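 note: cells exposed to compounds for four days before counting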)", "settings": "human embryonic stem cell survival screen; stronger effect = higher value"}, "[15]": {"settings": "measured here: epithelial PC-3E GFP cell survival"}, "[16]": {"settings": "measured here: mesenchymal TEM4-18 mCherry cell survival"}, "[17]": {"settings": "stronger effect = lower value, cell number ratio, induced over uninduced"}, "[18]": {"settings": "measured here: relative caspase fold change +Dox/-Dox"}, "[19]": {"settings": "measured here: total cells with miR-34 induction, stronger effect = lower value"}, "[20]": {"settings": "measured here: total cells without miR-34 induction"}, "[21]": {"settings": "MELAS cybrid survival, CellTiter-Glo 48 h, stronger effect = higher value"}, "[22]": {"settings": "Rieske KO mouse fibroblast survival, CellTiter-Glo 72 h"}},
  "note": "Values joined by “and” are separate entries in the source; they are usually repeats but may differ in a detail not shown here. Identical values can stand only once. Active and inactive are the calls of the source.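 Rule for the calls, unless noted: active = compounds whose cell count with miR-34 switched on is under 0.7 times the count with it off; inactive = the rest.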",
  "data": [
    {"smiles": "CCOc1ccc2nc(S(N)(=O)=O)sc2c1", "values": [
      {"measurement": "parasite load remaining", "setting": "[1]", "value": "32.3% (inactive) and 52.3% (inactive)"},
      {"measurement": "viability", "setting": "[1]", "value": "171% and 98.2%"},
      {"measurement": "nuclear beta-catenin stimulation", "setting": "[2]; at 10 µM", "value": "1.3% (inactive)"},
      {"measurement": "nuclear beta-catenin stimulation", "setting": "[2]; stimulation, at 2 µM", "value": 0.1, "unit": "%"},
      {"measurement": "insulin secretion stimulation", "setting": "[3]", "value": "-2.2% (inactive)"},
      {"measurement": "viability decrease", "setting": "[4]", "value": "16.7% (inactive)"},
      {"measurement": "tube area decrease", "setting": "[5]", "value": "20.8% (inactive)"},
      {"measurement": "GLP1 secretion stimulation", "setting": "[6]", "value": "2.1% (inactive)"},
      {"measurement": "inhibition of viability", "setting": "[7]", "value": "-30% (inactive)"},
      {"measurement": "viability decrease (inhibition)", "setting": "[8]", "value": "85.7% (active)"},
      {"measurement": "viability decrease (inhibition)", "setting": "[9]", "value": "7.15% (inactive)"},
      {"measurement": "red/green cell ratio (normalised)", "setting": "[10]", "value": "0.96 (inactive)"},
      {"measurement": "normalised cell number", "setting": "[10]; [15]", "value": 0.89},
      {"measurement": "normalised cell number", "setting": "[10]; [16]", "value": 0.86},
      {"measurement": "fold change", "setting": "[11]; [17]", "value": "0.841 (inactive) and 0.925 (inactive)"},
      {"measurement": "fold change", "setting": "[11]; [18]", "value": "3.81 and 2.83"},
      {"measurement": "cell count", "setting": "[11]; [19]", "value": "10500 and 10700"},
      {"measurement": "cell count", "setting": "[11]; [20]", "value": "12500 and 11500"},
      {"measurement": "z-score", "setting": "[12]; [21]", "value": "-0.477 (inactive)"},
      {"measurement": "z-score", "setting": "[12]; [22]", "value": 0.458},
      {"measurement": "remaining NAD", "setting": "[13]", "value": "10 nM (inactive)"}
    ]},
    {"smiles": "CCN(CC)CCNC(C(=O)OCCC(C)C)c1ccccc1", "note": "(stereo not drawn)", "values": [
      {"measurement": "nuclear beta-catenin stimulation", "setting": "[2]; at 10 µM", "value": "-0.8% (inactive)"},
      {"measurement": "nuclear beta-catenin stimulation", "setting": "[2]; stimulation, at 2 µM", "value": -0.5, "unit": "%"},
      {"measurement": "insulin secretion stimulation", "setting": "[3]", "value": "32.4% (active)"},
      {"measurement": "viability decrease", "setting": "[4]", "value": "6.1% (inactive)"},
      {"measurement": "tube area decrease", "setting": "[5]", "value": "-3.9% (inactive)"},
      {"measurement": "GLP1 secretion stimulation", "setting": "[6]", "value": "8.2% (inactive)"},
      {"measurement": "inhibition of viability", "setting": "[7]", "value": "0.2% (inactive)"},
      {"measurement": "viability decrease (inhibition)", "setting": "[8]", "value": "26.1% (inactive)"},
      {"measurement": "viability decrease (inhibition)", "setting": "[9]", "value": "9.9% (inactive)"},
      {"measurement": "red/green cell ratio (normalised)", "setting": "[10]", "value": "1.16 (inactive)"},
      {"measurement": "normalised cell number", "setting": "[10]; [15]", "value": 0.66},
      {"measurement": "normalised cell number", "setting": "[10]; [16]", "value": 0.76},
      {"measurement": "fold change", "setting": "[11]; [17]", "value": "0.979 (inactive)"},
      {"measurement": "fold change", "setting": "[11]; [18]", "value": 0.754},
      {"measurement": "cell count", "setting": "[11]; [19]", "value": 8430},
      {"measurement": "cell count", "setting": "[11]; [20]", "value": 8620},
      {"measurement": "z-score", "setting": "[12]; [21]", "value": "0.328 (inactive)"},
      {"measurement": "z-score", "setting": "[12]; [22]", "value": 0.121},
      {"measurement": "remaining NAD", "setting": "[13]", "value": "10 nM (inactive)"}
    ]},
    {"smiles": "CC(C)(C)C(=O)C(Oc1ccc(Cl)cc1)n1ccnc1", "note": "(stereo not drawn)", "values": [
      {"measurement": "parasite load remaining", "setting": "[1]", "value": "15% (inactive)"},
      {"measurement": "viability", "setting": "[1]", "value": 70, "unit": "%"},
      {"measurement": "nuclear beta-catenin stimulation", "setting": "[2]; at 10 µM", "value": "2.6% (inactive)"},
      {"measurement": "nuclear beta-catenin stimulation", "setting": "[2]; stimulation, at 2 µM", "value": 1.9, "unit": "%"},
      {"measurement": "insulin secretion stimulation", "setting": "[3]", "value": "2.5% (inactive)"},
      {"measurement": "viability decrease", "setting": "[4]", "value": "6.3% (inactive)"},
      {"measurement": "tube area decrease", "setting": "[5]", "value": "11.3% (inactive)"},
      {"measurement": "GLP1 secretion stimulation", "setting": "[6]", "value": "7.4% (inactive)"},
      {"measurement": "inhibition of viability", "setting": "[7]", "value": "34.8% (inactive)"},
      {"measurement": "viability decrease (inhibition)", "setting": "[8]", "value": "27.1% (inactive)"},
      {"measurement": "viability decrease (inhibition)", "setting": "[9]", "value": "44.1% (inactive)"},
      {"measurement": "red/green cell ratio (normalised)", "setting": "[10]", "value": "0.92 (inactive)"},
      {"measurement": "normalised cell number", "setting": "[10]; [15]", "value": 0.94},
      {"measurement": "normalised cell number", "setting": "[10]; [16]", "value": 0.86},
      {"measurement": "fold change", "setting": "[11]; [17]", "value": "0.911 (inactive) and 0.872 (inactive)"},
      {"measurement": "fold change", "setting": "[11]; [18]", "value": "1.11 and 1.1"},
      {"measurement": "cell count", "setting": "[11]; [19]", "value": "8350 and 8730"},
      {"measurement": "cell count", "setting": "[11]; [20]", "value": "9170 and 10000"},
      {"measurement": "z-score", "setting": "[12]; [21]", "value": "-0.118 (inactive) and 0.2 (inactive)"},
      {"measurement": "z-score", "setting": "[12]; [22]", "value": "-0.278 and -0.284"},
      {"measurement": "remaining NAD", "setting": "[13]", "value": "10 nM (inactive)"}
    ]},
    {"smiles": "Oc1c(I)cc(Cl)c2cccnc12", "values": [
      {"measurement": "survival", "setting": "[14]", "value": "4.42 (inactive)"},
      {"measurement": "parasite load remaining", "setting": "[1]", "value": "11.3% (inactive) and 21.8% (inactive)"},
      {"measurement": "viability", "setting": "[1]", "value": "89.4% and 95.4%"},
      {"measurement": "nuclear beta-catenin stimulation", "setting": "[2]; at 10 µM", "value": "55.7% (active)"},
      {"measurement": "nuclear beta-catenin stimulation", "setting": "[2]; stimulation, at 2 µM", "value": 6, "unit": "%"},
      {"measurement": "insulin secretion stimulation", "setting": "[3]", "value": "-0.1% (inactive)"},
      {"measurement": "viability decrease", "setting": "[4]", "value": "82% (active)"},
      {"measurement": "tube area decrease", "setting": "[5]", "value": "110% (active)"},
      {"measurement": "GLP1 secretion stimulation", "setting": "[6]", "value": "-5% (inactive)"},
      {"measurement": "inhibition of viability", "setting": "[7]", "value": "81.2% (active)"},
      {"measurement": "viability decrease (inhibition)", "setting": "[8]", "value": "127% (active)"},
      {"measurement": "viability decrease (inhibition)", "setting": "[9]", "value": "97.8% (active)"},
      {"measurement": "red/green cell ratio (normalised)", "setting": "[10]", "value": "1 (inactive)"},
      {"measurement": "normalised cell number", "setting": "[10]; [15]", "value": 0.99},
      {"measurement": "normalised cell number", "setting": "[10]; [16]", "value": 0.99},
      {"measurement": "fold change", "setting": "[11]; [17]", "value": "1.06 (inactive) and 0.786 (inactive)"},
      {"measurement": "fold change", "setting": "[11]; [18]", "value": "0.681 and 1.8"},
      {"measurement": "cell count", "setting": "[11]; [19]", "value": "5310 and 5470"},
      {"measurement": "cell count", "setting": "[11]; [20]", "value": "5010 and 6960"},
      {"measurement": "z-score", "setting": "[12]; [21]", "value": "0.113 (inactive)"},
      {"measurement": "z-score", "setting": "[12]; [22]", "value": -0.741},
      {"measurement": "remaining NAD", "setting": "[13]", "value": "10 nM (inactive)"}
    ]}
  ]
}
